# According to ChEMBL document CHEMBL5308541, “MAIP: An Open-Source Tool to Enrich High-Throughput Screening Output and Identify Novel, Druglike Molecules with Antimalarial Activity” (ACS Med Chem Lett, 2023):
# The whole screen tested about 150,000 compounds, of which about 540 (0.36%) showed an effect of 50% or more. This excerpt belongs to a sample that is enriched for strong results.
# Test system: Plasmodium falciparum
# Experiment: Primary screen in NF54 nanoGlo assay, in single point, at 2uM, 72h; a lower Z score goes with more inhibition
# Type: functional, Erythrocyte
# Conditions: timepoint 72 hour
SMILES,% Inhibition,Z score
CN1CCC(N2CCC(CN(CCCn3cccn3)Cc3ccncc3)CC2)CC1,-6%,0.97
Clc1ccc2[nH]c3c(c2c1)CCCC3NC1CCN(C2CCOC2)CC1 (stereo not given),83%,-16.55
Cc1ccc2[nH]c3c(c2c1)CCCC3NC1CC2CCC1O2 (stereo not given),-7%,1.25
Cn1ncc(C(F)(F)F)c1CN[C@H]1CCCc2c1[nH]c1ccc(Cl)cc21,-15%,2.6
CN1CCC[C@@H](CNc2ccnc3ccncc23)[C@@H]1c1ccnn1C,10%,-1.79
COCCCN1CCC(Nc2ncnc3cc(C)c(C)cc23)CC1,96%,-16.62
COCCN1CCC(Nc2ncnc3c(C)cccc23)CC1,4%,-0.91
COCCN1CCC(Nc2nccnc2NC2CCN(CCOC)CC2)CC1,1%,-0.15
COc1ccc(Nc2ncc(CN(C)CCn3ccnc3)s2)cc1,1%,-0.26
COCCN1CC[C@H](CNC2CCN(c3ncc4ccc(F)cc4n3)CC2)C1,58%,-10.01
CCc1cc(Nc2ccc(N3CCOCC3)nc2)nc(-c2ccncc2)n1,56%,-9.65
CCc1cc(NC2CCN(CC(F)F)CC2)nc(-c2ccncc2)n1,4%,-0.75
CN1CCC(N2CCN(Cc3c(Cl)ccc(O)c3Cl)CC2)CC1,-11%,1.6
NCCc1cccc(CN2CCC[C@H](CN3CCCCC3)C2)c1,3%,-0.52
O=C(NCc1ccc(N2CCNCC2)c(F)c1)c1ccc(-c2noc(C(F)(F)F)n2)cc1,67%,-11.53
OC1CCN(Cc2cccc(NCc3cccc(OCCn4ccnc4)c3)c2)CC1,-3%,0.55
O[C@H]1CCN(Cc2cccc(NCc3cn4ccnc4s3)c2)C1,52%,-7.83
CCNc1cc(C)nc(NCCNC(=O)Nc2cc(F)cc(F)c2)n1,79%,-17.07
CCNc1cc(C)nc(NCCNC(=O)c2cc(-n3cccn3)nc(C)n2)n1,-1%,0.15
CCNc1nc(C)cc(Nc2ccc(NC(=O)Nc3ccc(F)cc3F)cc2)n1,96%,-20.77
CN(C)Cc1ccccc1NC(=O)c1cccc2c(=O)c3ccccc3[nH]c12,-2%,0.38
NS(=O)(=O)Cc1cccc(NC(=O)c2cc(F)cc3c(=O)c4cccc(F)c4[nH]c23)c1,-8%,1.68
COc1cc2nc(NCC3(N4CCN(C)CC4)CCCC3)cc(C)c2cc1OC,55%,-8.35
COc1cc2nc(N3CCC(CN4CCN(C)CC4)CC3)cc(C)c2cc1OC,-2%,0.44
CC(C)CCOc1ccc2[nH]c(-c3cc(N4CCC[C@@H]4CS(C)(=O)=O)ccn3)cc2c1,97%,-20.97
CCOc1cc2nccc(N3C[C@H]4CN(C)C[C@H]4C3)c2cc1OCC,99%,-21.22
O=C1c2cccc3cccc(c23)C(=O)N1CCc1nc2ccccc2s1,-1%,0.09
COCC(O)CN1CCC(NC2CCCNc3ccccc32)CC1 (stereo not given),-7%,1.28

SMILES,% Inhibition,Z score
O=C(c1cc(-c2ccccc2)[nH]n1)N1CCC(c2nc3cc(C(F)(F)F)ccc3s2)CC1,3%,-0.4
O[C@H]1CCN(Cc2ccccc2CNc2cccc(-n3ccnc3)n2)C1,94%,-14.28
CCN1CCC[C@H](Nc2cccc(-n3ccnc3)n2)C1,46%,-6.91
O[C@@H]1CCCCC[C@H]1Nc1cccc(-n2ccnc2)n1,-11%,1.62
CCn1nc(C(C)C)cc1C(=O)Nc1ccc(CC(=O)NC2CC2)cc1,3%,-0.75
Cc1cc(=O)[nH]c(-n2nc(C)cc2NC(=O)[C@H](C)n2nc3c(cc2=O)CCC3)n1,-7%,1.4
Cc1cc(=O)[nH]c(-n2nc(C)cc2NC(=O)C(=O)N2CCC[C@H](C)C2)n1,4%,-0.54
COC(=O)c1cn(CCNc2ccnc3cc(Cl)ccc23)cc2c(O)nnc1-2,97%,-19.19
Nc1cc(N2CCC(c3nc4cc(F)ccc4[nH]3)CC2)nc(N2CCOCC2)n1,52%,-10.32
Nc1cc(N2CCC(N3CCc4ccccc4C3)CC2)nc(N2CCOCC2)n1,5%,-0.91
Cc1cc(NC[C@H](O)COc2ccc(F)cc2)nc2ccccc12,68%,-11.87
Cn1nnc(C(=O)N2CCCCC23CCCCCC3)n1,64%,-13.81
CCN1C[C@H](Nc2nc(C)nc3sccc23)[C@@H](OC)C1,99%,-21.25
COc1ccc(C(O)CNC2CCc3ccc(F)cc32)cc1 (stereo not given),0%,0.04
CN(C)C1CCN(CCN[C@H]2CCc3ccc(F)cc32)CC1,87%,-15.32
Cc1cnccc1NCCNc1nc(C(C)(C)C)nc2c1cnn2C,20%,-3.05
Cc1cc(=O)n(CCN2CCN(C(=O)c3ccc[nH]3)CC2)c(=O)[nH]1,-9%,1.92
COc1ccc2cc(-c3cc(N)ccn3)[nH]c2c1,54%,-11.7
NC(=O)[C@H]1CCCN(CCCNc2cc(C(F)(F)F)nc(N3CCCC3)n2)C1,-5%,0.88
Cc1cc(NCCCN2CCC(C(=O)O)CC2)nc2ccccc12,-15%,2.33
COc1ccc2c(C)cc(NCCCN3CCC[C@H](C(N)=O)C3)nc2c1,57%,-8.7
c1ccc(CN2CCC(CCNC[C@@H]3CCCN4CCCC[C@H]34)CC2)cc1,57%,-10.03
Fc1ccc(-n2cc(CNCCC3CCN(c4ccncc4)CC3)cn2)cc1,91%,-15.93
CCN1CCN(c2ccccc2CNCCC2CCN(C)CC2)CC1,27%,-4.06
CN1CCN(CC[C@H]2CCCCN2Cc2cnn(-c3ccc(F)cc3)c2)CC1,3%,-0.51
c1ccc2c(CNCCC3CCN(c4ccncc4)CC3)csc2c1,80%,-17.16
Fc1ccc2c(CCNCc3cnn(-c4ccccc4)c3)c[nH]c2c1,-3%,0.71
